A selection: hits, their analogues and other compounds. The true share with any hit is near 2.4%.
miR122 inh: miR-122 Renilla sensor signal increase in Huh7, primary screen, miR-122 inhibitor project, cell-based, single point, plate reader. Huh7 miR-122 Renilla luciferase sensor, 48 h; neutral wells = 0, positive control = 100. hit rate 0.3% among 340,000. activation (reporter increase), % at 12.5 µM. AID 602342, 2012;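 active = mean replicate activation score at least 90 and every replicate individually at or above 90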;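 also: higher luciferase means less miR-122 activity so hits act as miR-122 inhibitors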
NSD2 inh: NSD2 histone methyltransferase inhibitors, primary screen, biochemical, AlphaScreen, single concentration, set 2; NSD2 peptide methylation, 120 min; hit rate 0.54% among 310,000; Histone-lysine N-methyltransferase NSD2 (Homo sapiens), O96028; inhibition, % at 12.5 µM
Target sequence (O96028 whole entry, looked up): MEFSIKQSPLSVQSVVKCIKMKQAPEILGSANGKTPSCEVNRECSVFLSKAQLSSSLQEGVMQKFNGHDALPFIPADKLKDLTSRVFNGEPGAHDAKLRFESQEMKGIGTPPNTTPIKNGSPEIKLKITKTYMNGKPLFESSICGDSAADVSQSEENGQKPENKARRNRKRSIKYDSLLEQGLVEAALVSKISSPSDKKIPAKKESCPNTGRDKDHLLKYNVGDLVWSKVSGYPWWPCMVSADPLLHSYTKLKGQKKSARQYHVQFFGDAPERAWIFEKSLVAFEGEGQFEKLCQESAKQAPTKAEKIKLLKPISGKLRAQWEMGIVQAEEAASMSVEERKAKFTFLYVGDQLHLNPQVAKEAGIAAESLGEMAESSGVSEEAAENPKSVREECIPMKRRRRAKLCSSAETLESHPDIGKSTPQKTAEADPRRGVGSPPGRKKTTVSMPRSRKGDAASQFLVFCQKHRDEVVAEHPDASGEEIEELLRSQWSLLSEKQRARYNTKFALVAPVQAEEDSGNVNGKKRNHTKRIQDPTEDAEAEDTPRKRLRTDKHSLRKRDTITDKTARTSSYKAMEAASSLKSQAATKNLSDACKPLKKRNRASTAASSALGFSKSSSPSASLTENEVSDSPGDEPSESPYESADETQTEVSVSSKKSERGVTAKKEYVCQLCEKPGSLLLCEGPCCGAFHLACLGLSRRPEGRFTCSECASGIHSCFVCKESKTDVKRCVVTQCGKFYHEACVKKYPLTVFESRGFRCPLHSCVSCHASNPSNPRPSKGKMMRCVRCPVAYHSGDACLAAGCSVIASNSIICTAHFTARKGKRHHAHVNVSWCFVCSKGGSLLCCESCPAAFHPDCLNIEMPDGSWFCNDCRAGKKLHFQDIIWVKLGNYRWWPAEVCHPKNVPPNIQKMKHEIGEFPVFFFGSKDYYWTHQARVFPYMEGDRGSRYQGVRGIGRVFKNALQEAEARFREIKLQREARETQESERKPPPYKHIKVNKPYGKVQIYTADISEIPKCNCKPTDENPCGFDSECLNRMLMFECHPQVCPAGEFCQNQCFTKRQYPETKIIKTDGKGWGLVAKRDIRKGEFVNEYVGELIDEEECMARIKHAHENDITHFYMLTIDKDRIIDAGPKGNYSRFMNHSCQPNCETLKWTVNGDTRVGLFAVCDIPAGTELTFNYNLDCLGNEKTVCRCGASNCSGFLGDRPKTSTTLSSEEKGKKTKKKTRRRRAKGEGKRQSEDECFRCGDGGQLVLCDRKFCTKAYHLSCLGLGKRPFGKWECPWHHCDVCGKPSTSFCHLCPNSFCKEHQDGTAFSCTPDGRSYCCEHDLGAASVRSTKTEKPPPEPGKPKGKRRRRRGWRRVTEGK
INS-1E GSIS act: GLuc luminescence reporter in INS-1E cells, primary screen for activators of glucose-dependent secretion of insulin; INS-1E GLuc reporter insulin secretion, 2-3 h; activation, % at 16.6 µM; hit rate 0.61% among 370,000;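 active = lowest replicate activation of at least 40%, so every replicate reaches that level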;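 also: 0% = median of neutral control wells and 100% = median of IBMX positive control wells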
MITF act: activators of MITF-driven TRPM1 promoter reporter, primary screen, cell-based, SK-MEL-5, luciferase, single point | hit rate 0.75% among 300,000 | AID 588334, 2011 | activation, % at 12.5 µM | SK-MEL-5 TRPM1-promoter luciferase, 24 h; % of positive control, neutral wells = 0;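 active = mean activation of at least 80% with every replicate also reaching 80%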;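 also: 0% = neutral control wells and 100% = parthenolide positive control wells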
Dyrk1A ADPGlo: rat Dyrk1A kinase inhibitors, primary screen, biochemical, single point, plate reader; Dual specificity tyrosine-phosphorylation-regulated kinase 1A (Rattus norvegicus), Q63470; ADP-Glo luminescence, NFATc1 peptide; inhibition, % at 12.5 µM; hit rate 0.43% among 310,000; AID 504441, 2011;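 also: plate controls were vehicle with enzyme for no effect and no enzyme for full effect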
Wnt act: Wnt/beta-catenin pathway activators, primary screen, cell-based, plate reader, single point | Wnt/beta-catenin reporter cell assay, activator | AID 743398, 2014 | hit rate 1.2% among 300,000 | activation, % at 9.35 µM; in the data active = activation above about 30%, passing the limit was not always enough;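 also: 0% = neutral control wells and 100% = positive control wells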
miR-27b select: miR-27b levels after miR-122 inhibitor treatment, dose response, selectivity assay for miR-122 inhibitor project, cell-based, Huh7, RT-qPCR, dry powder; 35 tested, under 10 active; shares compounds with miR122 inh; Huh7 miR-27b levels, qRT-PCR, 48 h; relative miR-27b level (unnormalised ratio), ratio at 35 µM;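 active = compounds lowering miR-27b whose fitted half-maximal dose is at most twice their top tested dose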
Alpha artifact: AlphaScreen signal interference with preloaded methylated product, dose response, artefact control for NSD2 inhibitor project, biochemical, cherry-picked samples; AID 1053174, 2014; hit rate 9.4% among 1,500; shares compounds with NSD2 inh; AC35, µM (titrated, usually from 10 µM), inactives show top-dose activity change, negative = signal loss; AlphaScreen artifact counterscreen, preloaded methylated H4 peptide; call rule not given here
Numbers without * were called inactive; ? = inconclusive; . = no result shown; [ ] = dose if it differs, or a comment. Rule as the data show it, unless noted: active = inhibition above about 50%; inactive = the rest.

SMILES | miR122 inh | NSD2 inh | INS-1E GSIS act | MITF act | Dyrk1A ADPGlo | Wnt act | miR-27b select | Alpha artifact
Cc1ccc(C)c(S(=O)(=O)Nc2ccc3cn[nH]c3c2)c1 | 153* | 0 | -1 | -16 | 6 | 1 | 1.3 | .
CCCNC(=O)N[C@@H]1C=C[C@H](CC(=O)NC2CCCCC2)O[C@@H]1CO | . | . | 8 | . | . | . | . | .
C/C(=N\NC(=O)CSc1nc2ccccc2o1)c1ccc(O)cc1 | 3 | 51* | -5 | 9 | 7 | 0 | . | -5%
Cc1cccc(NS(=O)(=O)c2cc3c(cc2C)NC(=O)CO3)c1 | 107* | . | 6 | . | -8 | 2 | 0.69 | .
Cc1cc(C)c(C)c(S(=O)(=O)NC2CCCCC2)c1C | 93* | -3 | -3 | 6 | 11 | 0 | 0.68 | .
CO[C@H]1CN(C)C(=O)c2cc(NC(=O)c3ccccc3)ccc2OC[C@H](C)N(CC2CC2)C[C@@H]1C | 0[16.7 µM] | . | -12 | . | . | . | . | .
COc1cc(N(C(C)=O)c2ccc(O)c(C(=O)O)c2)c2ncccc2c1 | -3 | 86* | 18 | . | . | 1 | . | -2%
Cc1ccc(S(=O)(=O)Nc2ccc3c4c(cccc24)CC3)c(C)c1 | 198* | 1 | . | . | 0 | -2 | 0.65 | .
CC1(C)OC(=O)C(=Cc2ccc(-c3ccc(Cl)c(C(=O)O)c3)o2)C(=O)O1 | . | . | 8 | 3 | -9 | . | . | .
CN1C(=O)c2cccc3c(S(=O)(=O)NCCc4ccccc4)ccc1c23 | 117* | -17 | -13 | 8 | 3 | -1 | 0.64 | .
CN1C(=O)c2cc(NC(=O)C3CC3)ccc2OC[C@H]2O[C@H](CC(=O)NCC3CCCCC3)CC[C@H]21 | -1[16.7 µM] | . | -20 | . | . | . | . | .
COc1ccc(-c2cnc3c(c2)C(=O)N([C@H](C)CO)C[C@@H](C)[C@@H](CN(C)C(=O)C2CCC2)O3)cc1 | -4[16.7 µM] | . | 8 | . | . | . | . | .
CC(C)NC(=O)N(C)C[C@H]1Oc2ncc(C#CCc3ccccc3)cc2C(=O)N([C@H](C)CO)C[C@H]1C | 18[16.7 µM] | . | -18 | . | . | . | . | .
Nc1c(S(=O)(=O)c2cccs2)c2nc3ccccc3nc2n1Cc1ccccc1 | 321* | 4 | . | 7 | -1 | . | 0.43 | .
O=C(COC(=O)c1ccccc1F)NC1CC1 | . | 52* | 11 | 7 | . | 1 | . | 2%
COc1cccc(S(=O)(=O)N[C@H]2C=C[C@@H](CC(=O)NC3CCC3)O[C@H]2CO)c1 | . | . | -3 | . | . | . | . | .
COc1ccc(C=NNc2ccc([N+](=O)[O-])cn2)cc1 | . | 0 | . | 74 | 2 | 16 | . | .
Cc1ccc(Nc2nnc(SCC(=O)Nc3ccc(S(=O)(=O)N4CCOCC4)cc3)s2)cc1 | 2 | 62* | . | 48 | 0 | 8 | . | -3%
COc1cc(/C=C2\C(=N)N3N=C(S(C)(=O)=O)SC3=NC2=O)ccc1OC(=O)c1cccs1 | . | 62* | -16 | 5 | . | -2 | . | -7%
CO[C@@H]1CN(C)C(=O)c2ccc(NS(C)(=O)=O)cc2OC[C@H](C)N(Cc2ccccc2)C[C@@H]1C | . | . | 17 | . | . | . | . | .
COc1ccc(CNC(=O)CCCn2nc(C)c([N+](=O)[O-])c2C)cc1OC | . | 86* | 39 | -2 | 1 | 38* | . | 8%
CCOc1ccccc1N1CCN(C(=O)c2cccc(-c3ccc(O)cc3)c2)CC1 | 156* | 5 | . | -7 | 1 | -3 | 0.84 | .
Cc1noc(C)c1S(=O)(=O)Nc1ccc2c(c1)CC(=O)N([C@@H](C)CO)C[C@H](C)[C@@H](CN(C)C(=O)NC1CCCCC1)O2 | 6[16.7 µM] | . | 15 | . | . | . | . | .
Cc1cc(NS(=O)(=O)c2ccc(NC(=O)CSc3nnc(-c4ccncc4)n3Cc3ccco3)cc2)nc(C)n1 | . | 56* | . | . | . | . | . | -1%
COc1ccc(C)cc1NS(=O)(=O)c1ccc2c(c1)N(C)CCO2 | 149* | 27 | 0 | -2 | 0 | 0 | 1.2 | .
SMILES | miR122 inh | NSD2 inh | INS-1E GSIS act | MITF act | Dyrk1A ADPGlo | Wnt act | miR-27b select | Alpha artifact
Cc1cc(C(C)(C)C)cc(S(=O)(=O)NCCO)c1C | 93* | 0 | . | -5 | 0 | 1 | 0.94 | .
Cc1ccc(NC(=S)NN2CCN(C)CC2)c(C)c1 | . | -2 | -6 | -5 | -3 | -7 | . | .
COc1ccccc1NC(=O)N1C[C@H](O)COC[C@H]2O[C@H](CC(=O)NCc3ccccc3)CC[C@@H]21 | 7[16.7 µM] | . | 6 | . | . | . | . | .
C[C@H]1CN([C@@H](C)CO)C(=O)c2cccc(NC(=O)C3CCOCC3)c2O[C@H]1CN(C)Cc1ccc(C(=O)O)cc1 | -13[16.7 µM] | . | -3 | . | . | . | . | .
O=C(Nc1ccc(N2CCOCC2)c(S(=O)(=O)Nc2cc(Cl)ccc2Cl)c1)c1cccnc1 | 325* | 3 | 6 | -19 | -5 | 3 | 0.99 | .
S=C(Nc1ccc2nsnc2c1)N1CCCCC1 | . | 61* | -23 | 62 | 4 | 21 | . | 9%
CCOC(=O)c1ccc2nc(NC(=O)C(C)C)sc2c1 | -8 | . | . | . | 36 | ? | . | .
CCn1cnc2c1c(=O)n(CC(=O)O)c(=O)n2Cc1ccccc1 | . | 113* | 12 | 2 | 12 | 1 | . | -1%
C=CCn1cnc2c(sc3nc(C)cc(C)c32)c1=O | . | -1 | 16 | . | . | 30 | . | .
CNc1ccc(Br)cc(C(=O)/C=C/c2cccc(OC)c2OC)c1=O | 13 | 51* | . | . | -3 | . | . | -8%
O=C(COC(=O)c1ccc([N+](=O)[O-])s1)Nc1ccccc1 | -4 | 69* | -13 | -8 | 2 | . | . | -1%
COc1ccc(Cc2ccccc2C(=O)O)cc1 | . | 50* | 19 | -1 | -2 | 1 | . | 1%
CCCCCCn1c(SCCCC)nc2c1c(=O)[nH]c(=O)n2C | -2 | . | . | 6 | 8 | . | . | .
O=C(O)c1cccc(-n2cccc2/C=C2/SC(=O)N(CC(=O)N3CCCC3)C2=O)c1 | -2 | 61* | 3 | -4 | -7 | -2 | . | 2%
CCOc1ccc(C)cc1S(=O)(=O)NC1CCCCC1 | 283* | -3 | . | . | -8 | -7 | 0.52 | .
O=C(Nc1ccc(F)cc1Cl)c1ccc2c(=O)n3c(nc2c1)CCCCC3 | 4 | -5 | . | 55 | -2 | . | . | .
CCC(=O)Nc1cccc(-c2ccc(N3CCCCC3)nn2)c1 | -9 | -4 | 59 | 17 | -2 | 29 | . | .

Bioassay records deposited in PubChem BioAssay by Broad Institute.
